Results filed as inconclusive are left out. Active and inactive are the calls of the source. Unless noted, no stated cut-off is given here; in the data, active means inhibition above about 30%; inactive means the rest.

These results are taken from PubChem BioAssay.

Test [1] can be described thus: reducers of endogenous Her2 protein level, primary screen, SKBR3 breast tumor cells, AlphaScreen, ATP viability (AID 461;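 active means Her2 level under about 52% in both replicate screens, with viability over 70% of control, limit read from the data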;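 on Her2 level: lower value means less Her2 protein in the cells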;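 on viability: percent of carrier control wells set as 100% viability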). The note with it: 18-24 h, measured here: SKBR3 viability, ATP luminescence, at 10 µM. A general note: Bead proximity is the source of the signal in Alpha formats.
Test [2] addresses Receptor tyrosine-protein kinase erbB-2 (Homo sapiens) (UniProt P04626). The description is as above. The note with it: 18-24 h, at 10 µM, stronger effect = lower value.
Test [3] can be described thus: SK-BR-3 cell growth inhibitors, pilot screen, 24 h, human (AID 572;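 active means viability at or below 10% of carrier control in both of two separate runs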;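 further: compound exposure lasted between 18 and 24 h rather than exactly 24 h; 100% = carrier-treated control wells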). The note with it: SK-BR-3 viability, CellTiter-Glo luminescence, at 10 µM, stronger effect = lower value. On the technique in general: In ATP-based viability assays light output follows the ATP content of the culture.
Test [4] in a line: HUVEC growth inhibition – cell-based, human, primary screen (AID 575;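 active means viability at or below 30% in both replicate assays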;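 further: 100% = median of untreated cell wells with 0.1% DMSO on each plate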). The note with it: HUVEC proliferation, CellTiter-Glo luminescence, 72 h; at 10 µM; stronger effect = lower value.
Test [5] is described as follows: growth inhibitors of H69AR lung tumor, primary screen, human, duplicate replicates (AID 580;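 active means viability at or under a set limit in both replicates, limit being median viability minus 3 SD, cut at about 48% in these data, passing the limit was not always enough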;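 further: 100% = mean luminescence of untreated wells and 0% = no signal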). The note with it: H69AR lung tumor cells viability, ATP luminescence, 72 h; at 10 µM; stronger effect = lower value.
Test [6] is described as follows: reversal of MRP1-mediated doxorubicin resistance, pilot screen, H69AR cells, doxorubicin co-treatment (AID 601;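 active means viability loss from added drug above about 55%, and viability with drug at most 40%, in both replicates, limit read from the data, passing the limit was not always enough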). The conditions noted are these: CellTiter-Glo, 72 h, at 10 µM; for differential viability (reversal): stronger effect = higher value.
The nature of test [7]: 384-well plate pilot, post-Golgi transport modulator project, inhibition of yeast transport mutant growth (AID 636; in the data active means inhibition above about 31%). The conditions noted are these: absorbance 615 nm, about 18 h, stronger effect = higher value.
A short description of test [8]: growth suppression of yeast trafficking mutant, preliminary HTS, modulators of trafficking downstream of Golgi apparatus project, 1536-format plate, OD 615 nm (AID 637). The conditions noted are these: yeast transport mutant growth, absorbance 615 nm, 18 h; stronger effect = higher value.
Test [9] is described as follows: OD615 S. cerevisiae growth inhibition, permissive medium, pilot counter-assay, permissive growth control for S. cerevisiae lifespan shortening project (AID 705;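 active means growth inhibition above 25% in both replicates, a cutoff set 3 SD above the mean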). The conditions noted are these: OD615, 24 h, at 10 µM, stronger effect = higher value.
Test [10] is described as follows: Restrictive medium S. cerevisiae growth inhibition, OD615, pilot screen of yeast lifespan reduction project, restrictive growth control (AID 706;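 active means growth inhibition above a set limit, 3 SD over mean compound inhibition, in both replicates, cut at about 43% in these data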;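 further: modified DeaD lifespan yeast strain shifted to restrictive glucose medium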). The note with it: OD615, 48 h, at 10 µM, stronger effect = higher value.
The nature of test [11]: viability gain of MRP-1-high H69AR cells under doxorubicin, pilot screen, MRP-1 activator project, CellTiter-Glo, duplicate (AID 807;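 active means viability increase at or above a cutoff of the median across tested compounds plus 3 SD, cut at about 8.5% in these data, passing the limit was not always enough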;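 further: compound pretreatment 18-22 h then 72 h combined with doxorubicin; 0% = doxorubicin alone and 100% = vehicle without doxorubicin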). The note with it: H69AR viability with doxorubicin, CellTiter-Glo luminescence; at 10 µM; stronger effect = higher value.
A short description of test [12]: growth suppression of beta-catenin knockout HCT116, pilot screen, human colon tumor cells (AID 823;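 active means cell viability at or below a set limit in both duplicate runs, the limit being the all-compound median minus 4 SD, cut at about 23% in these data, passing the limit was not always enough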;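 further: 0% = wells killed by 20 µM Hyamine and 100% = untreated DMSO cell wells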). The conditions noted are these: CellTiter-Glo, 60 h, at 10 µM, stronger effect = lower value.
A short description of test [13]: growth suppression of PTEN-deleted HCT116, pilot screen, cell-based, HCT116 clonal line, CellTiter-Glo (AID 824;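 active means viability at or below 27.92% in each of two runs, the all-compound median minus 4 SD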;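 further: 0% = 20 µM Hyamine control and 100% = vehicle cell control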). The note with it: 60 h, at 10 µM, stronger effect = lower value.
Test [14] in a line: inhibitors of the yeast RAM network, pilot screen, dse1pr::URA3 reporter, 5-FOA selection (AID 869;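 active means inhibition over a set limit, the all-compound mean plus 3 SD, in both replicate runs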;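 further: 0% = DMSO wells with no growth and 100% = 10 µM 1-NA-PP1 with full growth; RAM network block rescues cells from 5-FOA so hits raise OD615 growth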). The conditions noted are these: S. cerevisiae dse1pr::URA3 5-FOA growth, OD615, 2 d; at 10 µM; stronger effect = higher value; strain carries analog-sensitive mutant Cbk1 kinase.
The nature of test [15]: RAM signaling pathway blockade in yeast – S. cerevisiae, Pdr1DBD-CYC8 efflux-inhibited sensitized strain, primary screen (AID 1298;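 active means RAM network inhibition above 8.4% in each of two replicates, 3 SD over the compound average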;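 further: 0% = DMSO untreated cells without growth and 100% = 10 µM 1-NA-PP1 full growth; higher means more yeast growth rescued from 5-FOA killing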). The note with it: S. cerevisiae cbk1-as DSE1-URA3 strain, 5-FOA growth OD615, 2 d; at 50 µM; stronger effect = higher value.
[16] abbreviates: H69AR cells + 2 uM doxorubicin, measured here: viability with 2 uM doxorubicin, stronger effect = lower value.
[17] abbreviates: H69AR cells, compound alone cytotoxicity.

Sequence of Receptor tyrosine-protein kinase erbB-2 (Homo sapiens) (P04626 whole entry, looked up): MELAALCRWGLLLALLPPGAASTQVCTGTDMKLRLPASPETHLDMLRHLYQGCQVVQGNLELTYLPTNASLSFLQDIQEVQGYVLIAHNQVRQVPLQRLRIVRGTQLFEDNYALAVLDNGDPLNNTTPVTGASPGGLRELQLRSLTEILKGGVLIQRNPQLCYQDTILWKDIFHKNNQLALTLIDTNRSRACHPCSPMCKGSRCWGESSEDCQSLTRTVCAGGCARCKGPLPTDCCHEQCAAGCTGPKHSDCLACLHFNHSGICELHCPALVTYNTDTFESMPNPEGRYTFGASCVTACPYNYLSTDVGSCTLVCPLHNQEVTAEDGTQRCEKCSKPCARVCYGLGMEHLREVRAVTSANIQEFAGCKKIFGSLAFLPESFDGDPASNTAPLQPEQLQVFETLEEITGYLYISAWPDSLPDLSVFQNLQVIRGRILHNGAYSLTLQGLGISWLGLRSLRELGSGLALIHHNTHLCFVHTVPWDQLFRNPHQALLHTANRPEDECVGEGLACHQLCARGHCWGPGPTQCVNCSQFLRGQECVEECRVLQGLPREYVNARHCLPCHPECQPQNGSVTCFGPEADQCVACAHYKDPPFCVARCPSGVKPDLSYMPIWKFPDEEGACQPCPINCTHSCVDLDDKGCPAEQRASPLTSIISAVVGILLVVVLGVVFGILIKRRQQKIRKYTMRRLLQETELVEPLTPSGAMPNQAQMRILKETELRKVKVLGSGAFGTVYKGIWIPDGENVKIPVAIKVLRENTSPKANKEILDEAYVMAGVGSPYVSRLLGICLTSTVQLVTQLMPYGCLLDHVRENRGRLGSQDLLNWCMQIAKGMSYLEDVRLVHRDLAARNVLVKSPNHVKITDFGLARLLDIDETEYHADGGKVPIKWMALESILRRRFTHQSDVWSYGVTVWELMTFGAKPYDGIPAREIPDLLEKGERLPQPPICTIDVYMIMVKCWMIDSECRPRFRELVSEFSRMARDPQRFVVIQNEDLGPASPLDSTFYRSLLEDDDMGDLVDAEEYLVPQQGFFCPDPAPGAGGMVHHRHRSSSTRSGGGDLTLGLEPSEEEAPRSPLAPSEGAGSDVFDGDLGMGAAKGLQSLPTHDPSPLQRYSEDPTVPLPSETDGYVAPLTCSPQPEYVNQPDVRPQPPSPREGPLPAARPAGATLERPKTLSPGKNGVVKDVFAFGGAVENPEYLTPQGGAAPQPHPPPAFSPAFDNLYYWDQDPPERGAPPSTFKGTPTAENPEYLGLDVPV

By viability is commonly meant a read-out of living cells in per cent, often relative to untreated cells. For orientation: inhibition means the change of the read-out against control, counted positive when it falls. Regarding `Cc1cc(C)c(NC(=O)CSc2nc3c(c(=O)n2C)SC(C)C3)c(C)c1` (stereo not drawn), the viability was 93.5% in test [1]; 93.5% (inactive) in test [3]; 96.7% (inactive) in test [4]; 90% (inactive) in [5]; 96.2% in test [6] (setting [16]); 90% in [6] (setting [17]). The viability in [12] was 85.7% (inactive); in test [13], 77.5% (inactive). Besides, the Her2 level in test [2] was 118% (inactive). In test [6] (H69AR cells + 2 uM doxorubicin), the differential viability (reversal) was -6.17% (inactive). In addition, the inhibition in [7] is -2.67% (inactive); in test [8], 10% (inactive); in test [14], 1.58% (inactive). Further, the growth inhibition in test [9] was -7.85% (inactive); in test [10], -17.5% (inactive). For the same compound, in test [11], the viability increase is -0.13% (inactive). Besides, the RAM network inhibition in test [15] is 4.95% (inactive).
For `Cc1cc(C(N)=O)c2cc(Br)ccc2n1`, the viability in test [1] was 95.5%; in [3] it was 95.5% (inactive); in test [4] it was 109% (inactive); in test [5] it was 91.2% (inactive); in test [6] (setting [16]), 83.2%; in [6] (setting [17]), 91.2%. In addition, the viability in [12] is 98.3% (inactive); in [13], 96.5% (inactive). Moreover, the Her2 level in [2] is 95.5% (inactive). Further, the differential viability (reversal) in test [6] (H69AR cells + 2 uM doxorubicin) was 8% (inactive). Moreover, the results for the inhibition in test [7], in test [8] and in test [14] were -1.35% (inactive), 0.49% (inactive) and 0.94% (inactive), respectively. Moreover, the growth inhibition in test [9] is -1.99% (inactive); in test [10], -7.49% (inactive). Besides, in test [11], the viability increase is -2.23% (inactive). For the same compound, the RAM network inhibition in test [15] is 0.89% (inactive).
For the compound `COc1ccccc1-c1cc2nc(C)c(CCC(=O)NCc3ccco3)c(C)n2n1`, the viability in test [1] was 80%; in test [3], 80% (inactive); in [4] it was 88% (inactive); in test [5] it was 89.9% (inactive); in [6] (setting [16]), 88.3%; in test [6] (setting [17]), 89.9%. Further, the viability in test [12] was 97.2% (inactive); in [13], 98.1% (inactive). Also, the Her2 level in [2] was 88% (inactive). Further, the differential viability (reversal) in test [6] (H69AR cells + 2 uM doxorubicin) was 1.59% (inactive). Further, the inhibition in [7] was -2.69% (inactive); in test [8] it was 0.33% (inactive); in test [14] it was 1.53% (inactive). For the same compound, the results for the growth inhibition in test [9] and in test [10] were -2.34% (inactive) and -6.24% (inactive), respectively. Also, in [11], the viability increase is -3.72% (inactive). For the same compound, the RAM network inhibition in test [15] was 4.36% (inactive).
For `COC(=O)C(C#N)C(=C1C(=O)CC(C)(C)CC1=O)c1ccc(O)cc1` (stereo not drawn), the viability in test [1] was 90%; in test [3] it was 90% (inactive); in test [4], 96.5% (inactive); in test [5], 92% (inactive); in [6] (setting [16]), 95.6%; in test [6] (setting [17]) it was 92%. Besides, the figures for the viability in test [12] and in [13] were 97.5% (inactive) and 101% (inactive), respectively. Besides, the Her2 level in test [2] is 92.5% (inactive). Further, the differential viability (reversal) in test [6] (H69AR cells + 2 uM doxorubicin) was -3.63% (inactive). For the same compound, the inhibition in test [7] was 0.9% (inactive); in [8], -1.17% (inactive); in test [14] it was 1.16% (inactive). For the same compound, the growth inhibition in test [9] is -1.85% (inactive); in test [10], 0.91% (inactive). Also, in [11], the viability increase was 0.99% (inactive). Moreover, the RAM network inhibition in test [15] is 2.01% (inactive).
